The values below come from PubChem BioAssay.

Calls of active or inactive are those of the source. Unless noted, the rule behind the calls is not given here.

Experiment [1] has as its system XIP peptide (Xip251-270) binding. The experiment is described as follows: small-molecule binders of XIP peptide, primary screen, biochemical, small-molecule microarray, fluorescence 635/667 nm, 0.1 µg/mL protein (AID 1182). Particulars: fluorescent protein binding, 635 nm, higher = more signal, called active from +8 up or from −8 down.
In the next experiment the test system is XIP peptide (Xip251-270). Nature of the experiment: small-molecule binders of XIP peptide, primary screen, biochemical, small-molecule microarray, fluorescence 635/667 nm, 0.5 µg/mL protein (AID 1183). Conditions: small-molecule microarray binding, fluorescence 635 nm; higher = more signal.
A short description of experiment [2]: Plasmodium falciparum growth inhibition, primary screen, strain 3D7, DAPI fluorescence, 100 nL (AID 1184).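 Note: parasites grown inside human red blood cells in medium with human serum.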 Particulars: P. falciparum 3D7 growth, 3 d, higher = more signal.
Experiment [3] has as its target Homeobox protein Hox-A13 (Mus musculus) (UniProt Q62424). The experiment is described as follows: inhibitors of HoxA13-DNA binding, primary screen, biochemical, fluorescence polarization, labeled oligonucleotide (AID 1185). Conditions: 15 min, higher = more signal, called active from +8 up or from −8 down. (In general: In fluorescence polarisation assays a small probe gives low polarisation when free and higher when bound to something large.)

Experiment [4] in a line: inhibitors of hydroxyurea-induced Chk1 phosphorylation, primary screen, imaging, HeLa, phospho-Chk1 antibody, percent positive cells (AID 1186). Particulars: hydroxyurea-induced phospho-Chk1 immunofluorescence imaging, higher = more signal.
Experiment [5] is described as follows: inhibitors of hydroxyurea-induced Chk1 phosphorylation, primary screen, imaging, HeLa, phospho-Chk1 nuclear intensity (AID 1187). Particulars: hydroxyurea-induced phospho-Chk1 immunofluorescence imaging, higher = more signal.

Sequence of Homeobox protein Hox-A13 (Mus musculus) (Q62424 whole entry, looked up): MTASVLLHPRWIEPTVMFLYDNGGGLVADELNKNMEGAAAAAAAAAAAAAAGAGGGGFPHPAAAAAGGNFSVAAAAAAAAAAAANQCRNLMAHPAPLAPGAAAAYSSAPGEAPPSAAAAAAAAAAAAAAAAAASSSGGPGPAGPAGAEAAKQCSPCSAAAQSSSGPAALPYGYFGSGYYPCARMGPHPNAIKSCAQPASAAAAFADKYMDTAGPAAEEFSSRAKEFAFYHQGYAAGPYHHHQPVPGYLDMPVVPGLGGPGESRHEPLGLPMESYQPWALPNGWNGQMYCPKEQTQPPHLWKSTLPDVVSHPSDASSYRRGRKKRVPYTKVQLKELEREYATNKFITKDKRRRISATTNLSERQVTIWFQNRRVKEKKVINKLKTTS

For the compound `Cc1ccc(N2C(=O)c3ccccc3[C@](C)(C(=O)NCc3ccccc3)[C@@H]2c2ccc(CO)cc2)nc1`, the values for the composite z-score (in experiment [1]; in the experiment with XIP peptide (Xip251-270)) were -0.353 (inactive) and -0.33, respectively. Besides, the z-score was -1.34 in experiment [2], -0.408 (inactive) in experiment [3], -0.0668 (inactive) in experiment [4] and 0.0633 (inactive) in experiment [5].

On to `COc1cc(C(O)C2C=CC3C(=O)N(Cc4ccccc4)C(=O)C3N2n2cnnc2)cc(OC)c1OC` (stereo unspecified), for which the composite z-score was 0.494 (inactive) in experiment [1] and 0.435 in the experiment on XIP peptide (Xip251-270). In addition, the z-score was 0.551 in experiment [2], -1.38 (inactive) in experiment [3], 0.102 (inactive) in experiment [4] and 0.263 (inactive) in experiment [5].

With `CC(C)CCC[C@@H](C)[C@H]1CC[C@@]2(C)C3=C(CC[C@]12C)[C@@]1(C)CC[C@H](OC(=O)c2ccccc2)C(C)(C)C1CC3` (stereo partly specified), the composite z-score is 0.276 (inactive) in experiment [1] and 0.0627 in the experiment with XIP peptide (Xip251-270). For the same compound, the z-score in experiment [2] is -0.544; in experiment [3], -1 (inactive); in experiment [4] it was -0.531 (inactive); in experiment [5], -0.299 (inactive).

`CC(=O)n1cc(C(O)C2C=CC3C(=O)N(c4ccccc4)C(=O)C3N2Nc2ccc(C(C)C)cc2)c2ccccc21` (stereo unspecified): the composite z-score in experiment [1] was 0.18 (inactive); in the experiment on XIP peptide (Xip251-270), 0.755. The z-score in experiment [2] was -0.15; in experiment [3], -2.7 (inactive); in experiment [4] it was 0.417 (inactive); in experiment [5] it was 0.2 (inactive).

As to `C=C(COC)C(=O)CC[C@H](OC(C)=O)c1ccc(OCCO)cc1`, the composite z-score is -0.388 (inactive) in experiment [1] and 0.58 in the experiment on XIP peptide (Xip251-270). In addition, the z-score in experiment [2] is -2.39; in experiment [3] it was -4.76 (inactive); in experiment [4] it was -0.559 (inactive); in experiment [5] it was -0.357 (inactive).

In the case of `CN(C)C(=O)[C@@]1(Cc2ccccc2N=[N+]=[N-])N=C(c2ccc(OCCCO)cc2)O[C@H]1c1ccccc1`, the composite z-score in experiment [1] was 1.47 (inactive); in the experiment with XIP peptide (Xip251-270), 0.821. Also, the z-score in experiment [2] was -2.19; in experiment [3], -4.9 (inactive); in experiment [4] it was -0.279 (inactive); in experiment [5], -0.303 (inactive).

Regarding `C=C(/C(=C/C[C@@H](OC(C)=O)c1ccc(OCCO)cc1)c1cc(C(=O)OC)ccc1OC)C(C)C`, the composite z-score in experiment [1] was 0.96 (inactive); with XIP peptide (Xip251-270), 0.819. In addition, the z-score is -3 in experiment [2], -4.3 (inactive) in experiment [3], 0.38 (inactive) in experiment [4] and 0.578 (inactive) in experiment [5].

Consider `C=C[C@@H](OC)[C@H](OC(=O)Nc1ccc(SC)cc1)c1ccc(OCCO)cc1`, for which the composite z-score is -0.302 (inactive) in experiment [1] and 0.709 in the experiment on XIP peptide (Xip251-270). For the same compound, the z-score in experiment [2] is 0.0419; in experiment [3], -5.58 (inactive); in experiment [4], -0.0838 (inactive); in experiment [5], 0.168 (inactive).

As to `COc1cc(NN2C(C(O)C3CCCCC3)C=CC3C(=O)N(C)C(=O)C32)cc(OC)c1OC` (stereo unspecified), the composite z-score in experiment [1] is 0.123 (inactive); with XIP peptide (Xip251-270), 0.704. For the same compound, the z-score in experiment [2] is -0.246; in experiment [3], -4.48 (inactive); in experiment [4] it was 0.281 (inactive); in experiment [5], 0.264 (inactive).

In the case of `O=C1[C@@]23C=C(Br)[C@H](C[C@@H]2COC3)[C@@]12CO2`, the figures for the composite z-score (in experiment [1]; in the experiment with XIP peptide (Xip251-270)) were -0.0944 (inactive) and 0.0556, respectively. Moreover, the z-score is 2.53 in experiment [2], 0.786 (inactive) in experiment [3], 0.854 (inactive) in experiment [4] and 0.352 (inactive) in experiment [5].

`C[C@@]12COC[C@]13C=C(Br)[C@H](C2)[C@@]1(CO1)C3=O`: the composite z-score in experiment [1] is 0.0387 (inactive); in the experiment with XIP peptide (Xip251-270) it was -0.192. In addition, the z-score in experiment [2] was 1.88; in experiment [3] it was -0.703 (inactive); in experiment [4], -0.0927 (inactive); in experiment [5] it was 0.12 (inactive).

Turning to `C=CCC(OC(C)=O)[C@@H]1[C@@H](N(Cc2cccc3ccccc23)C(=O)c2cccc3ccccc23)c2cc(OCCCO)ccc2N1C(=O)c1ccc2ccccc2c1` (stereo partly specified), the composite z-score in experiment [1] was 0.25 (inactive); with XIP peptide (Xip251-270), 0.012. Moreover, the z-score in experiment [2] is -2.41; in experiment [3], -1.18 (inactive); in experiment [4], -0.534 (inactive); in experiment [5] it was -0.158 (inactive).

As to `COC(=O)C1=CC(CCCO)=CC(C)N(Cc2cccc(OC(F)(F)F)c2)C=C1C(=O)OC` (stereo unspecified), the composite z-score in experiment [1] was 0.0257 (inactive); with XIP peptide (Xip251-270), 0.526. Further, the z-score in experiment [2] is -1.12; in experiment [3] it was -7.74 (inactive); in experiment [4] it was -0.249 (inactive); in experiment [5], -0.655 (inactive).

With `C[C@]1(C(=O)NCCN2CCOCC2)c2ccccc2C(=O)N(Cc2cc(F)cc(C(F)(F)F)c2)[C@H]1c1ccc(CO)cc1`, the composite z-score in experiment [1] is 1.14 (inactive); in the experiment with XIP peptide (Xip251-270), 0.826. Further, the z-score in experiment [2] is -0.736; in experiment [3], -3.91 (inactive); in experiment [4], -0.69 (inactive); in experiment [5] it was -0.691 (inactive).

For `CC1(C)C(=O)C(c2ccccc2)=C2CN3C(=O)N(CCc4ccccc4)C(=O)C3(Cc3ccc(F)cc3)C=C21` (stereo unspecified), the results for the composite z-score (in experiment [1]; in the experiment on XIP peptide (Xip251-270)) were 0.2 (inactive) and 0.328, respectively. For the same compound, the z-score is -1.81 in experiment [2], -1.99 (inactive) in experiment [3], 0.478 (inactive) in experiment [4] and -0.173 (inactive) in experiment [5].

Regarding `C=C(C(=O)CC[C@@H](OC(=O)c1ccccc1-c1ccccc1C(=O)O)c1ccccc1OCCO)C(C)C`, the values for the composite z-score (in experiment [1]; with XIP peptide (Xip251-270)) were 0.341 (inactive) and 0.698, respectively. Moreover, the z-score in experiment [2] is -2.04; in experiment [3], -5.82 (inactive); in experiment [4], 0.57 (inactive); in experiment [5] it was 0.916 (inactive).
